Most compounds without a hit are left out; they make up all but 2% or so of the library.
NadD inh = inhibitors of Staphylococcus aureus NadD; inhibition, % at 20 µM; purified NadD enzyme, colorimetric absorbance read-out; hit rate 0.78% among 360,000; in the data active = inhibition above about 26%
Neddyl block = inhibitors of human cullin neddylation; P61081+Q13564; inhibition, % at 25 µM; hit rate 0.58% among 360,000; TR-FRET cullin neddylation, biochemical; in the data active = inhibition above about 36%
Target sequence (P61081 whole entry, looked up): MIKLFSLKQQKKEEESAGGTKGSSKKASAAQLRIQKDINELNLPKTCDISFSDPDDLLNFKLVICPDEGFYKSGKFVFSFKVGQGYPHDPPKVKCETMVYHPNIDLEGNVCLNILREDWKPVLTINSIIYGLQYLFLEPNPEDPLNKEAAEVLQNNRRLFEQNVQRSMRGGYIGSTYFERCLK
Target sequence (Q13564 whole entry, looked up): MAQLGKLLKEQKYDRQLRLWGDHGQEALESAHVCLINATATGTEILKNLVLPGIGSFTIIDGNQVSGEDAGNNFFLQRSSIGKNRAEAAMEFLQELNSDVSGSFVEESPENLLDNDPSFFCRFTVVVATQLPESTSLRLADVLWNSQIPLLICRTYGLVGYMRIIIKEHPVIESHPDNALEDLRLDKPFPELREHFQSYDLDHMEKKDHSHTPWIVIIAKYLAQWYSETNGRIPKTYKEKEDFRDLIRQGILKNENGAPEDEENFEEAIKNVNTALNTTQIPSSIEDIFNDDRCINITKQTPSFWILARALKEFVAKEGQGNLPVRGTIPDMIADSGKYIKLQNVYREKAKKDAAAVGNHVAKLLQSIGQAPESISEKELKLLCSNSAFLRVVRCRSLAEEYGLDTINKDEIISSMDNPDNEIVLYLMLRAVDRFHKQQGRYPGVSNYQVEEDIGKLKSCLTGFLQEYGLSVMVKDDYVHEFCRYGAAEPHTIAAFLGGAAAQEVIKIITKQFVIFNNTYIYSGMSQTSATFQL
ARNT TACC3 PPI = ARNT/TACC3 interaction disruption | Q9Y6A5 | hit rate 0.66% among 390,000 | AlphaScreen His-ARNT PAS-B/GST-TACC3 binding, luminescence; TACC3 fragment carries E629A point mutation | AID 623870 | inhibition, % at 9.99 µM;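 active = mean inhibition of replicates at least 50% and at least half of replicates each reaching 50%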;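 note: 0% = complete ARNT plus TACC3 wells and 100% = ARNT alone without TACC3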
HGIII-sPLA2 inh = Inhibits HGIII-sPLA2 liposome hydrolysis, primary screen; inhibition, % at 12.2 µM; hit rate 0.56% among 370,000; Q9NZ20; QFRET BODIPY PC-A2 liposome hydrolysis, fluorescence; AID 743126;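 active = inhibition above mean plus 3 SD of compounds lying within the high and low control bounds, cut at about 19% in these data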;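 note: 0% = median of test compound wells and 100% = no enzyme DMSO wells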
DAGLB inhibitor = diacylglycerol lipase beta (human) inhibition; Q8NCG7; HEK293T DAGLB membrane lysate, EnzChek fluorogenic substrate; inhibition, % at 5.17 µM; hit rate 0.059% among 340,000; in the data active = inhibition above about 34%;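 note: 0% = enzyme with vehicle and 100% = wells lacking enzyme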
DAGLB confirm = DAGLB (human) inhibition, confirmation screen | HEK293T DAGLB membrane lysate, EnzChek fluorogenic substrate | shares compounds with DAGLB inhibitor | inhibition, % at 5.17 µM | hit rate 73% among 190;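 active = mean inhibition over triplicate wells above a set limit taken from the primary lipase screen, cut at about 34% in these data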;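 note: 0% = DAGLB with DMSO and 100% = wells lacking DAGLB enzyme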
NadD inh conf = NadD (S. aureus) inhibition, single concentration confirmation; purified S. aureus NadD, colorimetric enzyme assay; inhibition, % at 20 µM; hit rate 13% among 2,000; shares compounds with NadD inh; AID 624309; in the data active = inhibition mostly above about 42%, no sharp cut-off; inactive = mostly below about 42%
An asterisk follows results filed as active; nt = no result given.

SMILES	NadD inh	Neddyl block	ARNT TACC3 PPI	HGIII-sPLA2 inh	DAGLB inhibitor	others
NP(=O)(OCCCc1ccccc1)Oc1ccc(Cl)cc1 (stereo not given)	-6	-16	4	-2	35*	DAGLB confirm=35*
Cn1c2ccccc2c2c(C(=O)N3CCC4(CC3)OCCO4)cn(C3CCCC3)c(=O)c21	-6	30	nt	4	0
Cc1ccc2c(c1Cl)NC(C(=O)O)C1CC(Sc3ccccc3[N+](=O)[O-])C(Cl)C21 (stereo not given)	36*	-11	8	nt	14	NadD inh conf=31
O=C(Cc1ccccn1)N1CCCCN2[C@H](C1)[C@@H](c1ccc(C#Cc3ccccc3)cc1)[C@@H]2CO	nt	nt	10	nt	nt
N#Cc1cccc(-c2ccc([C@H]3[C@@H](CO)N4CCCCN(C(=O)Cc5ccccc5)C[C@@H]34)cc2)c1	nt	nt	2	nt	nt
O=c1[nH]c2ccccc2n1C1CCN(C(c2ccccc2OC(F)(F)F)c2nnnn2-c2ccc3c(c2)OCCO3)CC1 (stereo not given)	29*	4	nt	-8	nt	NadD inh conf=11
COc1cccc(C(c2nnnn2-c2ccc3c(c2)OCCO3)N2CCC(n3c(=O)[nH]c4ccccc43)CC2)c1OC (stereo not given)	14	2	nt	-4	nt
Cc1cc2c(C(C)C)c(O)c(O)c(C=O)c2c(O)c1-c1c(C)cc2c(C(C)C)c(O)c(O)c(C=O)c2c1O	50*	-8	nt	9	nt
Cc1cccc(N2C(=O)NC(=O)/C(=C/c3cc4c(cc3[N+](=O)[O-])OCO4)C2=O)c1	2	49*	0	1	0
CCCCN1C(=O)/C(=C/c2ccc(N(C)C)cc2)C(=O)N(Cc2ccco2)C1=O	34*	0	6	-2	13
COc1ccc(CCn2c(O)c(C=Nc3ccc(NC(C)=O)cc3)c(=O)[nH]c2=O)cc1OC	3	nt	-5	0	nt
COC(=O)[C@@H]1[C@@H](CO)[C@@H]2Cn3c(ccc(-c4ccccc4)c3=O)[C@H]1N2CCc1ccccc1	nt	nt	-4	nt	nt
CCCCCCn1c(=O)c(C(=O)Nc2c(C)n(C)n(-c3ccccc3)c2=O)c(O)c2ccccc21	32*	9	-1	-2	1	NadD inh conf=7
COc1cc(/C=C2\C(=O)NC(=O)N(c3ccccc3)C2=O)cc(OC)c1OC	5	6	-52	-1	0
COC(=O)[C@H]1[C@H](CO)[C@H]2Cn3c(ccc(C4=CCCCC4)c3=O)[C@@H]1N2CCc1ccccc1	nt	nt	-6	nt	nt
COc1ccc(/C=C2/C(=O)NC(=O)N(c3ccc(C)c(C)c3)C2=O)cc1CN1C(=O)c2ccccc2C1=O	29*	-20	3	2	4
Cc1ccccc1S(=O)(=O)N1[C@@H]2Cn3c(ccc(-c4cccnc4)c3=O)[C@H]1[C@@H](C(=O)O)[C@@H]2CO	nt	nt	7	nt	nt
Cc1ccc(N2C(=O)NC(=O)/C(=C/c3ccoc3)C2=O)cc1	24	98*	1	-18	-4
CN1C(=O)/C(=C\c2ccc(Br)s2)C(=O)NC1=S	34*	-24	-2	1	7
O=C(Cc1ccccn1)N1CCCCN2[C@@H](CO)[C@H](c3ccc(-c4ccccc4F)cc3)[C@@H]2C1	nt	nt	6	nt	nt
O=C(Cc1ccccc1)N1CCCCN2[C@H](CO)[C@H](c3ccc(C#CC4(O)CCCC4)cc3)[C@H]2C1	nt	nt	-31	nt	nt
O=c1[nH]c2ccccc2n1C1CCN(C(c2ccccc2)c2nnnn2-c2ccc3c(c2)OCCO3)CC1 (stereo not given)	31*	3	nt	-12	nt	NadD inh conf=9
CCCN1[C@@H]2Cn3c(cccc3=O)[C@H]1[C@@H](C(=O)N(C)C)[C@@H]2CO	nt	nt	6	nt	nt
O=C1NC(=O)C(=Cc2ccc(SC3CCCCC3)o2)C(=O)N1	36*	8	-8	1	17
CCCCCC(=O)N[C@@H](c1ccccc1)[C@@H](O)C(=O)O[C@H]1C[C@@]2(O)[C@@H](OC(=O)c3ccccc3)C3[C@](C)(C(=O)[C@H](O)C(=C1C)C2(C)C)[C@@H](OC1OCC(O)C(O)C1O)C[C@H]1OC[C@@]31OC(C)=O (stereo not given in full)	-3	-5	57*	-20	-1
SMILES	NadD inh	Neddyl block	ARNT TACC3 PPI	HGIII-sPLA2 inh	DAGLB inhibitor	others
O=C(N/N=C/c1c(O)n(Cc2ccco2)c(=O)[nH]c1=O)c1ccccc1O	-3	22	65*	0	4
COc1ccc(N2C(=O)/C(=C/c3ccc(OC)c(OC)c3)C(=O)NC2=S)cc1	6	2	11	4	2
COC(=O)[C@H]1[C@H](CO)[C@H]2Cn3c(ccc(-c4cccc(OC)c4)c3=O)[C@@H]1N2CC1CC1	nt	nt	-5	nt	nt
O=C1NC(=O)C2(Cc3ccccc3N3CCCC32)C(=O)N1c1cccc(Cl)c1 (stereo not given)	-1	-5	0	-10	4
CC(=O)O[C@@]12CO[C@@H]1C[C@H](OC1OCC(O)C(O)C1O)[C@@]1(C)C(=O)[C@H](O)C3=C(C)[C@@H](OC(=O)[C@H](O)[C@@H](NC(=O)c4ccccc4)c4ccccc4)C[C@@](O)([C@@H](OC(=O)c4ccccc4)C12)C3(C)C (stereo not given in full)	7	7	4	-12	0
N#Cc1cccc(-c2ccc([C@H]3[C@@H](CO)N4CCCCN(C(=O)Cc5ccccc5)C[C@H]34)cc2)c1	nt	nt	3	nt	nt
CCCCC(=O)N/N=C/c1c(O)n(Cc2ccco2)c(=O)[nH]c1=O	4	5	72*	-2	0
CCCCC(=O)N/N=C/c1c(O)n(CCCC)c(=S)[nH]c1=O	-1	-6	61*	4	0
COC(=O)[C@H]1[C@H](CO)[C@H]2Cn3c(ccc(C4=CCCCC4)c3=O)[C@@H]1N2Cc1ccccn1	nt	nt	11	nt	nt
C[C@]12CCC3C(CC[C@H]4C[C@H](O)CC[C@]34C)C1CC(=O)[C@@H]2O (stereo not given in full)	0	0	7	1	-1
Cc1cccc(N2C(=O)NC(=O)/C(=C\c3cc(C)n(-c4sc5c(c4C#N)CCCC5)c3C)C2=O)c1C	29*	-27	3	-5	19
CCOP(=O)(OCC)C1(O)C(=O)Nc2ccccc21 (stereo not given)	-6	17	-5	-14	-1
O=C1NC(=S)NC(=O)C1=Cc1ccc(Br)s1	46*	4	10	-2	4
O=C(O)[C@H]1[C@H](CO)[C@H]2Cn3c(ccc(-c4cccnc4)c3=O)[C@@H]1N2S(=O)(=O)c1ccccc1F	nt	nt	-16	nt	nt
NS(=O)(=O)c1ccc(-c2ccc(C=C3C(=O)NC(=O)NC3=O)o2)cc1	2	-11	24	4	-1
CCC(C)N1C(=O)/C(=C/c2ccc3c(c2)CCN3CCCCl)C(=O)NC1=S (stereo not given)	40*	-7	1	6	17
